# Results published in PubChem BioAssay AID1508601 (ICCB-Longwood Screening Facility, Harvard Medical School, 2020).
# Several values for one entry are separate records, joined by “and”; a condition that tells them apart may be missing. Identical values can stand only once. Hit rate of the full screen: of about 5,700 compounds, about 85 (1%) were called active. No stated cut-off is given here; in the data, active means p53-positive nuclei above about 36% (passing the limit was not always enough); inactive means the rest. Shown is part of a subset that was picked to be rich in actives.
# Tests used:
# [1] = nuclear p53 accumulation, HPV+ cells – imaging, p53-positive nuclei imaging, 24 h, 48 h (AID 1508601); details: 24/48 h
# [2] = molecular target: Cellular tumor antigen p53 (Homo sapiens) (UniProt P04637); test: as above; details: 24/48 h, stronger effect = higher value
# Chain of Cellular tumor antigen p53 (Homo sapiens) (P04637 whole entry, looked up): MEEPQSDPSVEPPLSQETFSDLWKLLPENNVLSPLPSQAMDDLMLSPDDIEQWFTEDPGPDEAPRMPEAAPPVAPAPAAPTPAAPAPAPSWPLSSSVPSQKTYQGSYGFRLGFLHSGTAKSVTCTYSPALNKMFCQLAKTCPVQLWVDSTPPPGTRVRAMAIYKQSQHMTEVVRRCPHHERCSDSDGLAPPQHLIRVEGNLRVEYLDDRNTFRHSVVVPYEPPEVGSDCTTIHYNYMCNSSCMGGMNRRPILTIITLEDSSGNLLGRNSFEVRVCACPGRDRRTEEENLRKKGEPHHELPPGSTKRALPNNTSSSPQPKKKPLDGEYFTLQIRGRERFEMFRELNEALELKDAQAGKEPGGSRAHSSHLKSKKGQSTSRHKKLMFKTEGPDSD
# [3] = measured here: cell number at 24 h, Library stock concentration: 3.33 mM
# [4] = measured here: cell number at 48 h, Library stock concentration: 3.33 mM
# [5] = Library stock concentration: 3.33 mM
# [6] = measured here: p53 positive nuclei at 24 h, Library stock concentration: 3.33 mM
# [7] = measured here: cell number at 24 h, Library stock concentration: 46 uM
# [8] = measured here: cell number at 24 h, Library stock concentration: 278 uM
# [9] = measured here: cell number at 24 h, Library stock concentration: 1.67 mM
# [10] = measured here: cell number at 24 h, Library stock concentration: 10 mM
# [11] = measured here: cell number at 48 h, Library stock concentration: 46 uM
# [12] = measured here: cell number at 48 h, Library stock concentration: 278 uM
# [13] = measured here: cell number at 48 h, Library stock concentration: 1.67 mM
# [14] = measured here: cell number at 48 h, Library stock concentration: 10 mM
# [15] = Library stock concentration: 46 uM
# [16] = Library stock concentration: 278 uM
# [17] = Library stock concentration: 1.67 mM
# [18] = Library stock concentration: 10 mM
# [19] = measured here: p53 positive nuclei at 24 h, Library stock concentration: 46 uM
# [20] = measured here: p53 positive nuclei at 24 h, Library stock concentration: 278 uM
# [21] = measured here: p53 positive nuclei at 24 h, Library stock concentration: 1.67 mM
# [22] = measured here: p53 positive nuclei at 24 h, Library stock concentration: 10 mM
# [23] = measured here: cell number at 24 h, Library stock concentration: 80 uM
# [24] = measured here: cell number at 24 h, Library stock concentration: 400 uM
# [25] = measured here: cell number at 24 h, Library stock concentration: 2 mM
# [26] = measured here: cell number at 48 h, Library stock concentration: 80 uM
# [27] = measured here: cell number at 48 h, Library stock concentration: 400 uM
# [28] = measured here: cell number at 48 h, Library stock concentration: 2 mM
# [29] = Library stock concentration: 80 uM
# [30] = Library stock concentration: 400 uM
# [31] = Library stock concentration: 2 mM
# [32] = measured here: p53 positive nuclei at 24 h, Library stock concentration: 80 uM
# [33] = measured here: p53 positive nuclei at 24 h, Library stock concentration: 400 uM
# [34] = measured here: p53 positive nuclei at 24 h, Library stock concentration: 2 mM
smiles,measurement,setting,value
O=C(NN=Cc1ccc(O)c(O)c1)c1cc2ccccc2cc1O,"nuclei count, normalised",[1]; [3],108%
same,"nuclei count, normalised",[1]; [4],99.5%
same,"p53-positive nuclei, normalised",[2]; [5],0.0529% (inactive)
same,"p53-positive nuclei, normalised",[2]; [6],-0.25%
CCOC(=O)NC1CCC2C(C1)CC1C(=O)OC(C)C1C2C=Cc1ccc(-c2cccc(F)c2)cn1 (stereo unspecified),"nuclei count, normalised",[1]; [7],115%
same,"nuclei count, normalised",[1]; [8],108%
same,"nuclei count, normalised",[1]; [9],101%
same,"nuclei count, normalised",[1]; [10],105%
same,"nuclei count, normalised",[1]; [11],117%
same,"nuclei count, normalised",[1]; [12],109%
same,"nuclei count, normalised",[1]; [13],107%
same,"nuclei count, normalised",[1]; [14],107%
same,"p53-positive nuclei, normalised",[2]; [15],-0.0807% (inactive)
same,"p53-positive nuclei, normalised",[2]; [16],-0.17% (inactive)
same,"p53-positive nuclei, normalised",[2]; [17],0.0724% (inactive)
same,"p53-positive nuclei, normalised",[2]; [18],-0.166% (inactive)
same,"p53-positive nuclei, normalised",[2]; [19],-0.0891%
same,"p53-positive nuclei, normalised",[2]; [20],-0.151%
same,"p53-positive nuclei, normalised",[2]; [21],-0.079%
same,"p53-positive nuclei, normalised",[2]; [22],0.188%
Nc1ccccc1NC(=O)c1ccc(CNc2nccc(-c3cccnc3)n2)cc1,"nuclei count, normalised",[1]; [23],128%
same,"nuclei count, normalised",[1]; [24],124%
same,"nuclei count, normalised",[1]; [25],125%
same,"nuclei count, normalised",[1]; [3],42.1%
same,"nuclei count, normalised",[1]; [10],49.9%
same,"nuclei count, normalised",[1]; [26],109%
same,"nuclei count, normalised",[1]; [27],107%
same,"nuclei count, normalised",[1]; [28],98.1%
same,"nuclei count, normalised",[1]; [4],30.1%
same,"nuclei count, normalised",[1]; [14],29.3%
same,"p53-positive nuclei, normalised",[2]; [29],8% (inactive)
same,"p53-positive nuclei, normalised",[2]; [30],0.396% (inactive)
same,"p53-positive nuclei, normalised",[2]; [31],1.82% (inactive)
same,"p53-positive nuclei, normalised",[2]; [5],23.5% (inactive)
same,"p53-positive nuclei, normalised",[2]; [18],83.5% (active)
same,"p53-positive nuclei, normalised",[2]; [32],4.97%
same,"p53-positive nuclei, normalised",[2]; [33],0.046%
same,"p53-positive nuclei, normalised",[2]; [34],0.551%
same,"p53-positive nuclei, normalised",[2]; [6],10.3%
same,"p53-positive nuclei, normalised",[2]; [22],87.6%
Cc1ccc(NC(=O)c2ccc(CN3CCN(C)CC3)cc2)cc1Nc1nccc(-c2cccnc2)n1,"nuclei count, normalised",[1]; [23],114%
same,"nuclei count, normalised",[1]; [24],85.7%
same,"nuclei count, normalised",[1]; [25],91%
same,"nuclei count, normalised",[1]; [3],99% and 103%
same,"nuclei count, normalised",[1]; [10],87.2%
same,"nuclei count, normalised",[1]; [26],112%
same,"nuclei count, normalised",[1]; [27],84.9%
same,"nuclei count, normalised",[1]; [28],92.2%
same,"nuclei count, normalised",[1]; [4],99.2% and 104%
same,"nuclei count, normalised",[1]; [14],87.9%
same,"p53-positive nuclei, normalised",[2]; [29],0.0518% (inactive)
same,"p53-positive nuclei, normalised",[2]; [30],0.00427% (inactive)
same,"p53-positive nuclei, normalised",[2]; [31],-0.0247% (inactive)
same,"p53-positive nuclei, normalised",[2]; [5],-0.686% (inactive) and -0.212% (inactive)
same,"p53-positive nuclei, normalised",[2]; [18],-0.182% (inactive)
same,"p53-positive nuclei, normalised",[2]; [32],0.0696%
same,"p53-positive nuclei, normalised",[2]; [33],0.334%
same,"p53-positive nuclei, normalised",[2]; [34],0.0437%
same,"p53-positive nuclei, normalised",[2]; [6],-0.375% and -0.356%
same,"p53-positive nuclei, normalised",[2]; [22],-0.0433%
Nc1ccccc1NC(=O)c1ccc(CNC(=O)OCc2cccnc2)cc1,"nuclei count, normalised",[1]; [7],96%
same,"nuclei count, normalised",[1]; [23],114%
same,"nuclei count, normalised",[1]; [8],104%
same,"nuclei count, normalised",[1]; [24],118%
same,"nuclei count, normalised",[1]; [9],107%
same,"nuclei count, normalised",[1]; [25],124%
same,"nuclei count, normalised",[1]; [3],104%
same,"nuclei count, normalised",[1]; [10],90.8% and 96%
same,"nuclei count, normalised","[1]; measured here: cell number at 24 h, concentration not given here",107%
same,"nuclei count, normalised",[1]; [11],96.3%
same,"nuclei count, normalised",[1]; [26],103%
same,"nuclei count, normalised",[1]; [12],103%
same,"nuclei count, normalised",[1]; [27],100%
same,"nuclei count, normalised",[1]; [13],95.3%
same,"nuclei count, normalised",[1]; [28],101%
same,"nuclei count, normalised",[1]; [4],88.9%
same,"nuclei count, normalised",[1]; [14],58% and 57.5%
same,"nuclei count, normalised","[1]; measured here: cell number at 48 h, concentration not given here",103%
same,"p53-positive nuclei, normalised",[2]; [15],-0.0533% (inactive)
same,"p53-positive nuclei, normalised",[2]; [29],-0.489% (inactive)
same,"p53-positive nuclei, normalised",[2]; [16],-0.145% (inactive)
same,"p53-positive nuclei, normalised",[2]; [30],-0.1% (inactive)
same,"p53-positive nuclei, normalised",[2]; [17],3.54% (inactive)
same,"p53-positive nuclei, normalised",[2]; [31],0.00969% (inactive)
same,"p53-positive nuclei, normalised",[2]; [5],0.482% (inactive)
same,"p53-positive nuclei, normalised",[2]; [18],17.1% (inactive) and 14.2% (inactive)
same,"p53-positive nuclei, normalised",[2]; concentration not given here,0.78% (inactive)
same,"p53-positive nuclei, normalised",[2]; [19],0.084%
same,"p53-positive nuclei, normalised",[2]; [32],-0.0702%
same,"p53-positive nuclei, normalised",[2]; [20],-0.207%
same,"p53-positive nuclei, normalised",[2]; [33],0.0634%
same,"p53-positive nuclei, normalised",[2]; [21],5.23%
same,"p53-positive nuclei, normalised",[2]; [34],0.00201%
same,"p53-positive nuclei, normalised",[2]; [6],0.899%
same,"p53-positive nuclei, normalised",[2]; [22],34.2% and 14.9%
same,"p53-positive nuclei, normalised","[2]; measured here: p53 positive nuclei at 24 h, concentration not given here",0.224%
